# Results published in ChEMBL document CHEMBL3988442, “University of Dundee, Small-Polar-MMV Screening Library” (2021).
# Hit rate of the full screen: of about 38,000 compounds, about 1,200 (3.2%) showed an effect of 50% or more. The median lay at about -58%. For the sample, strong results were picked, then their nearest neighbours and some compounds at random.
# Test system: Plasmodium falciparum
# Assay: Calibr Malaria Delayed Death Assay SOP
# Format: functional, organism-based
# Parameters: scale not given: in the data most compounds retested in dose-response had high values
# Settings: concentration 4.99e-06 (unit not given; other assays of the set use mol/L)
row,Structure (SMILES),Percent Effect [%]
1,Cn1cc(C[C@H]2[C@H](O)CCN2Cc2ccncc2)cn1.O=C(O)C(F)(F)F.O=C(O)C(F)(F)F,-36.65
2,O=C1CC(NS(=O)(=O)c2ccc3ccccc3c2)CN1 (centres undefined),-65.16
3,Cc1cnn(CC(C)NCc2nc(-c3cccs3)no2)c1 (centres undefined),-78.64
4,COc1ccc(C(C)NCc2c[nH]nc2C)cc1OC.Cl (centres undefined),-66.18
5,Cc1ccsc1CN(CCCN(C)C)Cc1ccccn1,76.79
6,O=C(CC1NC(N2CCc3ccccc32)=NC1=O)Nc1ccccc1 (centres undefined),-56.07
7,CC1CCN(C(=O)c2ccc(N(C)Cc3cnn(C)c3)nc2)CC1,-165.6
8,O=C1COC2(CCN(C(=O)[C@H]3CCCO3)CC2)CN1Cc1ccccn1,-79.26
9,COc1ccccc1C1(CNCc2ccc(C#N)cc2)CCOCC1,76
10,COc1ccc(C(O)CN2CC(n3nc(C)cc3C)C2)cc1 (centres undefined),47.1
11,O=C1CN(C(=O)c2cccc(C(F)(F)F)c2)CC(O)CN1CC1CC1 (centres undefined),-23.92
12,Cc1cc(N2CCC(c3ncc[nH]3)CC2)nc(N)n1,-29.26
13,CC(C)(C)OC(=O)N1CCCN(Cc2ccon2)c2ccccc21,84.05
14,O=C(CCN1CCCCCC1c1ccco1)N1CCOCC1 (centres undefined),-45.72
15,CCC(=O)NCC(=O)N(C)C(c1ccc(Cl)cc1)c1cccnc1 (centres undefined),-30.63
16,N#Cc1c(SCCN2CCCCCC2)sc2c(O)cc(O)nc12,-30.34
17,Cc1csc2c(N3CCC(NCCCc4ccncc4)CC3)ncnc12,63.19
18,Cc1ccc(CNC(=O)C2CCNC(=O)C2)c(OCCC(C)C)c1 (centres undefined),-137.1
19,Cc1cnc(C(NC(=O)NCc2nc(C3CC3)no2)C2CC2)s1 (centres undefined),-34.97
20,COCCN(C(=O)c1c[nH]c2ncccc12)C1CCCC1,-27.67
21,FC1(F)CCN(Cc2cccnc2)CC12CCN(c1ccccc1)C2.O=C(O)C(F)(F)F.O=C(O)C(F)(F)F.O=C(O)C(F)(F)F (centres undefined),84.58
22,CC(O)CN1CCC(CN(C)Cc2cc(F)cc3cccnc23)CC1 (centres undefined),86.77
23,CCOC(=O)CC1(Nc2nc(C)nc3c2cnn3C)CCCCC1,-28.38
24,CC(=O)N1CCC(C(=O)NCCc2c[nH]c3cc(C)ccc23)CC1,-74.03

row,Structure (SMILES),Percent Effect [%]
1,CC(=O)N1CCC2(CC1)c1ncc(-c3ccc(F)cc3)n1CCN2C,-51.39
2,Nc1nnc(SCc2cc(=O)n3c4c(sc3n2)CCCC4)s1,-2.534
3,Cc1nc(CNc2nc(-c3ccco3)nc3c2CCNCC3)n[nH]1,-85.54
4,CC(C)c1nn(C)c(Cl)c1CNCC(O)c1cccc(F)c1.Cl (centres undefined),81.83
5,c1cncc(N2CCOC3(CCCN(c4nncs4)C3)C2)c1 (centres undefined),-13.46
6,CC(NC(=O)N1CCCCCC1)c1ccc(S(N)(=O)=O)cc1 (centres undefined),-106.8
7,Cc1ccc(C2(CN(C)Cc3c(C)nn(C)c3C)CCNCC2)nc1,16.34
8,CC(NCc1ccc(OCC(N)=O)cc1)c1ccc2c(c1)CCCC2 (centres undefined),72.97
9,c1cncc(NCCNC2CCSCC2)c1,-16.36
10,Cc1cc2nc(-c3ccccc3)cc(NCC3CCCOC3)n2n1 (centres undefined),20.07
11,c1ccc(CN2CCC(NCCSc3cnn[nH]3)CC2)cc1,-21.85
12,CC(C)(NCc1ccc(C#N)cc1)c1ccc2c(c1)OCO2,-3.807
13,CCc1c(C)n(CCC#N)c2nc3ccccc3n2c1=O,-59.08
14,Cc1ccc2nc(CN3CCC(O)(CN4CCCC4)CC3)cc(O)c2c1,-44.54
15,CCOCC1CN(CC2CC2)Cc2nn(C)cc21.O=C(O)C(F)(F)F (centres undefined),-95.19
16,NC(=O)COc1ccc(CN2CCNC(C(=O)NC3CC3)C2)cc1Cl (centres undefined),-16.07
17,CS(=O)(=O)CCCNC(=O)Nc1sc2ccccc2c1Cl,-18.18
18,CC(C)NC(=O)c1cc2c(s1)CCN2c1ncccn1,-26.36
19,Cc1cc(C)nc(N(C)CCN(C)C2CCCC2)n1,27.63
20,CN1CCC(C(=O)N2CCCN(c3cccnn3)CC2)C1 (centres undefined),-4.513
21,COc1ccc(CNc2c(C)cnc3c2c(=O)n(C)c(=O)n3C)cc1,-41.96
22,COc1ccc(S(=O)(=O)NCC(c2cccn2C)N(C)C)c(C)c1 (centres undefined),47.32
23,CC(C)[C@@H]1CN(C(=O)C2(c3ccccc3)CCN(C)CC2)C[C@H]1N(C)C,83.06
24,CN(CC1(O)CCCN(Cc2cccc(F)c2F)C1=O)C1CCCCC1 (centres undefined),63.45

row,Structure (SMILES),Percent Effect [%]
1,O=C(NCc1ccccc1CN1CCOCC1)c1ccc(Br)cc1F,-44.16
2,c1csc(COC[C@H]2CCC[C@]23CN(Cc2ccoc2)CCO3)n1,34.38
3,Cc1ccc(CN2CCC3(CCCN(S(C)(=O)=O)C3)C2)o1 (centres undefined),-70.82
4,CC(CNC(=O)C1(c2ccc(F)cc2)CC1)CN1CCCC1=O (centres undefined),8.838
5,CN(C)[C@H]1CCCCN(Cc2cnc(NCc3ccccc3)nc2)C1,-25.46
6,CC(O)c1cccc(-n2c(CCC(=O)O)nc3ccccc32)c1 (centres undefined),-169.3
7,NC(=O)CS(=O)(=O)Cc1csc(-c2ccc(F)cc2)n1,-114.2
8,CCc1cc(C(=O)N2CC[C@@H](c3ccc4ccccc4c3)[C@H](O)C2)[nH]n1,17.14
9,Fc1cccc(N2CCCC3(CN(Cc4ccccn4)CCO3)C2)c1.O=C(O)C(F)(F)F.O=C(O)C(F)(F)F.O=C(O)C(F)(F)F (centres undefined),-90.59
10,CC(C)OCCCNC(=O)NCc1cccc(-n2ccnc2)c1,-80.58
11,COCC(=O)NC1CC2(CCN(CCO)CC2)c2ccccc21.O=C(O)C(F)(F)F (centres undefined),-47.31
12,O=C(CCN1CCCC1c1cccc2c1OCCO2)N1CCCCC1 (centres undefined),72.46
13,Cc1ccoc1C(=O)N1CCCC(CNS(C)(=O)=O)C1 (centres undefined),-23.43
14,COc1ccc(CC(C)(O)CNC(=O)Cc2cccs2)cc1 (centres undefined),-86.25
15,Fc1cccnc1N1CCC(NCc2cccc3cn[nH]c23)C1 (centres undefined),-62.75
16,Cc1nccn1-c1ccc(C(C)NCCC(C)C)cc1 (centres undefined),48.4
17,CN(C)c1nc(N)nc(CN2CCCC(c3ccccc3)CC2)n1 (centres undefined),53.37
18,Cc1cc(CN(C)c2nc(-c3ccccn3)nc3c2CCNCC3)n[nH]1,68.42
19,COc1cc(CNC(C)Cn2ccnc2)cc2c1OCO2.Cl (centres undefined),-50.32
20,CCN1C[C@H]2[C@@H](C1)N(c1ncc(F)cn1)CC[C@H]2OC.O=C(O)C(F)(F)F.O=C(O)C(F)(F)F,33.74
21,O=c1n(Cc2ccccc2F)nc2ncccn12,-19.66
22,Cc1nnsc1C(=O)NCc1cccnc1N(C)Cc1ccccc1,-61.52
23,CC(CNC1CCN(c2ccccn2)CC1)Oc1ccc(F)cc1 (centres undefined),47.69
24,COCc1noc(CNc2nc(C3CCCC3)nc3c2CCNCC3)n1,26.49

row,Structure (SMILES),Percent Effect [%]
1,CS(=O)(=O)C1(CNCc2cccc(-n3cccn3)c2)CCOCC1,-93.15
2,Cc1cc2cccc(NC(=O)N3CCC(N(C)C)C3)c2o1 (centres undefined),-83.5
3,CCOC(=O)N1CCC2(CCCN(C3CCOCC3)C2=O)C1 (centres undefined),-44.33
4,COc1cccc(CSc2nnc(C)n2CC(N)=O)c1,-57.97
5,CN(Cc1ccncc1)C1COC2(CCN(Cc3ccco3)CC2)C1.O=C(O)C(F)(F)F.O=C(O)C(F)(F)F.O=C(O)C(F)(F)F (centres undefined),-70.95
6,COc1ccc(CN2CC(O)CN(C(=O)OCC(C)C)CC2=O)cc1 (centres undefined),-72.03
7,Fc1ccc(CN2Cc3nccn3CC(CN3CCOCC3)C2)cc1.O=C(O)C(F)(F)F.O=C(O)C(F)(F)F (centres undefined),-18.4
8,O=C(NCCCN1CCOCC1)c1ccc(-n2ccc3ccccc32)s1,33.29
9,COc1ncc(CN2C[C@@H]3CC[C@@](O)(c4ccc(C)cn4)[C@@H]3C2)cn1.O=C(O)CC(O)(CC(=O)O)C(=O)O,-80.6
10,O=C(NCCc1nccs1)N1CCC(n2cccc2)CC1,-128.4
11,COc1ccc(OC)c(Sc2ncccc2C(=O)N(C)CCC#N)c1,-164.4
12,Cc1c(C)n(-c2ccccn2)c2nc3c(c(N)c12)CCCC3,19.64
13,Cc1c(C(=O)NCCC(C)C)nnn1-c1cccc2c1CCN(C)C2,-15.36
14,CO[C@H]1CN(CC2CCOCC2)[C@@H]2CCCO[C@H]12.O=C(O)C(F)(F)F,-55.37
15,CC(C)c1cc(Br)ccc1NC(=O)NC(C)(CO)CO,-72.51
16,CC(C)Nc1nc(N2CCCC2)nc2c1CN(c1ncc(F)cn1)CC2,23.23
17,Oc1cccc(CNCCC2CCCO2)c1 (centres undefined),-6.783
18,Cc1c[nH]c(CN2CCC3(CCCN(Cc4ccc(F)c(F)c4)C3)C2)n1 (centres undefined),79.41
19,CCc1n[nH]c(C2CN(C(=O)c3ccc(NC4CC4)nc3)CCO2)n1 (centres undefined),-51.88
20,CCOCc1nc2c(c(N3CCN4CCCC4C3)n1)CCNCC2 (centres undefined),-33.92
21,O=C(COc1coc(CN2CCCCC2)cc1=O)Nc1ccccc1Cl,-97.93
22,COc1cc(CNCCn2ccnc2)cc2c1OCO2.Cl,-91.54
